In one test the test system is CRL-7250. The test is described as follows: Cytotoxic Profiling of Annotated Libraries Using Quantitative High-Throughput Screening (AID 1296008). Further: potency means the concentration at half of the fitted maximal effect. On max response: on the % scale 0 is the no-effect control and ±100 the full control effect. Conditions: Five cell lines viability, CellTiter-Glo ATP luminescence, 48-72 h; max response: hits give low values. Put shortly: (§1)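 Cells exposed to compounds for 48 or 72 hr at 37 degrees Celsius. Viability read as ATP-coupled luminescence with CellTiter-Glo after 10 min at room temperature.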
A general note: Cellular ATP, detected with luciferase, serves as a proxy for viable cell number.

In the next test the test system is HaCat. The description is as above. The conditions noted are these: Five cell lines viability, CellTiter-Glo ATP luminescence, 48-72 h; max response: hits give low values. Summed up:
as §1

The test system of a further test is KB-3-1. Described as above. Conditions: Five cell lines viability, CellTiter-Glo ATP luminescence, 48-72 h; max response: hits give low values. Summed up: as §1
The next test concerns HB3. Kind of test: qHTS profiling for inhibitors of Plasmodium falciparum proliferation (AID 504749).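 Further: 0% = DMSO vehicle and full inhibition = artemisinin control.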 Conditions: P. falciparum in erythrocytes, SYBR Green DNA, 72 h; series mostly up to 28.7 µM. Put shortly:
(§2)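 Each compound contacts P. falciparum-infected red blood cells for 72 h at 37 C; lysis buffer (Tris, EDTA, saponin, Triton X, SYBR Green I) is added and fluorescence measured next morning; values normalized to controls.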
A general note: In qHTS, concentration-response curves come from the screen itself.

The test system of a further test is JCK. Described as above. The conditions noted are these: P. falciparum in erythrocytes, SYBR Green DNA, 72 h; series mostly up to 28.7 µM. Put shortly:
as §2

The next test relates to N140. The test is described as above. The conditions noted are these: P. falciparum in erythrocytes, SYBR Green DNA, 72 h; series mostly up to 28.7 µM. Summed up:
as §2

In the next test the test system is P93_24. Described as above. The conditions noted are these: P. falciparum in erythrocytes, SYBR Green DNA, 72 h; series mostly up to 28.7 µM. Put shortly: as §2
Another test deals with P94_40. Described as above. Conditions: P. falciparum in erythrocytes, SYBR Green DNA, 72 h; series mostly up to 28.7 µM. Put shortly: as §2
The subject of the next test is PAD. The description is as above. The conditions noted are these: P. falciparum in erythrocytes, SYBR Green DNA, 72 h; series mostly up to 28.7 µM. Put shortly:
as §2

The test system of another test is PC15. The test is described as above. The conditions noted are these: P. falciparum in erythrocytes, SYBR Green DNA, 72 h; series mostly up to 28.7 µM. Put shortly:
as §2

In a further test the test system is PC26. Described as above. Conditions: P. falciparum in erythrocytes, SYBR Green DNA, 72 h; series mostly up to 28.7 µM. Summed up:
as §2

For the next test, the system named is PC49. The test is described as above. The conditions noted are these: P. falciparum in erythrocytes, SYBR Green DNA, 72 h; series mostly up to 28.7 µM. Put shortly: as §2
The next test deals with SC27B. The description is as above. Conditions: P. falciparum in erythrocytes, SYBR Green DNA, 72 h; series mostly up to 28.7 µM. Summed up: as §2
For the next test, the system named is TAB113. The description is as above. The conditions noted are these: P. falciparum in erythrocytes, SYBR Green DNA, 72 h; series mostly up to 28.7 µM. Put shortly:
as §2

The next test has as its system TAB165. The test is described as above. Conditions: P. falciparum in erythrocytes, SYBR Green DNA, 72 h; series mostly up to 28.7 µM. Summed up:
as §2

The test system of the next test is GB4. The test is described as above. Conditions: P. falciparum in erythrocytes, SYBR Green DNA, 72 h; series mostly up to 28.7 µM. Summed up: as §2
In another test the test system is ICS. Described as above. The conditions noted are these: P. falciparum in erythrocytes, SYBR Green DNA, 72 h; series mostly up to 28.7 µM. Put shortly:
as §2

The subject of another test is TAB109. The description is as above. Conditions: P. falciparum in erythrocytes, SYBR Green DNA, 72 h; series mostly up to 28.7 µM. Put shortly: as §2
Another test concerns W2. Described as above. The conditions noted are these: P. falciparum in erythrocytes, SYBR Green DNA, 72 h; series mostly up to 28.7 µM. Put shortly: as §2
The test system of the next test is HEK293. Kind of test: Cytotoxic Profiling of Annotated Libraries Using Quantitative High-Throughput Screening (AID 1296008). Further: potency means the concentration at half of the fitted maximal effect. On max response: on the % scale 0 is the no-effect control and ±100 the full control effect. Conditions: Five cell lines viability, CellTiter-Glo ATP luminescence, 48-72 h; max response: hits give low values. Put shortly:
as §1

“And” between values parts separate entries of the source, which are not always exact repeats. Equal entries are not always repeated. Inconclusive results are not listed. Unmarked numbers belong to inactive results. The source made the active and inactive calls. The call rests on the fitted dose curve; in most records, active means well fitted inhibition curve with a large enough effect; inconclusive means small, poorly fitted or top-dose-only effect; inactive means flat fitted curve, though single readings scatter.
Further: nearly all actives have a fitted effect of over 60% in size.

For the molecule `C[N+]1(CCF)[C@@H]2CC[C@H]1CC(OC(=O)C(O)(c1ccccc1)c1ccccc1)C2` (stereo partly specified), the molecule was classed as inactive with CRL-7250 and in the test on HaCat. Besides, the max response with KB-3-1 is -9.39%.
Turning to `CC(C)C[C@H](CN)CC(=O)O`, the max response is -0.456% in the test with CRL-7250; -0.0678% with HaCat; -13.5% and 1.18% in the test on KB-3-1.
Regarding `O=C1c2ccccc2C(=O)C1C(=O)C(c1ccccc1)c1ccccc1`, the Potency entry with HB3, in the test on JCK, in the test on N140, with P93_24, with P94_40 and in the test with PAD was “inactive” throughout. The Potency entry in the test on PC15, in the test with PC26, in the test with PC49, in the test on SC27B, in the test with TAB113 and in the test on TAB165 was “inactive” throughout. For the same molecule, the max response with CRL-7250 was 3.94%; in the test on KB-3-1 it was -7.07%. The molecule was called inactive in the test on HaCat.
Take `CN1C(=O)COc2c(C(=O)NC3CN4CCC3CC4)cc(Cl)cc21` (stereo unspecified): the Potency entry in the test on GB4, in the test with HB3, in the test with ICS, with JCK, with N140 and in the test with P93_24 was “inactive” throughout. Moreover, the Potency entry with P94_40, in the test with PAD, with PC15, in the test with PC26, with PC49 and in the test with SC27B was “inactive” throughout. The Potency result in the test on TAB109, in the test with TAB113, in the test with TAB165 and with W2 was “inactive” each time. Also, the max response was -5.92% in the test on CRL-7250; -0.711% and 2.67% with HaCat; 2.45% in the test with KB-3-1.
On to `C[C@@H]1CC2=CC(=O)CC[C@@H]2[C@H]2CC[C@@]3(C)[C@@H](CC[C@]3(C)O)[C@@H]21`, for which the max response in the test with HaCat was -11%.
For the molecule `CC(C)=CC1C(C(=O)OCN2C(=O)C3=C(CCCC3)C2=O)C1(C)C` (stereo unspecified), the Potency entry in the test on GB4, in the test with HB3, with ICS, in the test with JCK, in the test with N140 and in the test with P93_24 was “inactive” in each case. Further, the Potency result in the test with P94_40, in the test with PAD, with PC15, in the test on PC26, in the test with PC49 and with SC27B was “inactive” each time. The Potency result with TAB109, with TAB113, in the test on TAB165 and in the test on W2 was “inactive” throughout. The molecule was classed as inactive with HaCat. Also, the max response in the test with KB-3-1 was 2.15%.
For `C[C@]12CC[C@@H]3c4ccc(OC(=O)N(CCCl)CCCl)cc4CC[C@H]3[C@@H]1CC[C@@H]2O`, the Potency entry in the test with GB4, with HB3, with ICS, in the test on JCK, in the test with N140 and with P93_24 was “inactive” in each case. In addition, the Potency result in the test with P94_40, in the test on PAD, in the test on PC15, in the test with PC26, in the test on PC49 and with SC27B was “inactive” throughout. The Potency entry in the test with TAB109, in the test on TAB113, with TAB165 and with W2 was “inactive” in each case. In addition, the Potency in the test with HEK293 is 29.9 µM (active). Further, in the test with KB-3-1, the max response was -1.74%.
Turning to `O=c1oc2ccccc2c(O)c1Cc1c(O)c2ccccc2oc1=O`, the Potency result in the test with GB4, in the test with HB3, in the test on ICS, in the test with JCK, with N140 and with P93_24 was “inactive” each time. Moreover, the Potency result in the test with P94_40, with PAD, with PC15, with PC26, with PC49 and in the test on SC27B was “inactive” throughout. Also, the Potency result in the test on TAB109, in the test on TAB113, with TAB165 and with W2 was “inactive” each time. The call in the test with HaCat was inactive.
Regarding `CC(C)c1c(CN(C)C(C)Cc2ccccc2)n(C)n(-c2ccccc2)c1=O` (stereo unspecified), in the test on HEK293, the Potency was 8.41 µM (active). In addition, the max response with KB-3-1 was 1.6%.
Take `CC(C)[C@H]1C(=O)N2CCC[C@H]2[C@]2(O)O[C@](NC(=O)[C@@H]3C[C@@H]4c5cccc6[nH]cc(c56)C[C@H]4N(C)C3)(C(C)C)C(=O)N12`: the max response in the test with KB-3-1 is 22.9%.
For `COc1cccc([C@@]2(O)CCCC[C@@H]2CN(C)C)c1`, the molecule was classed as inactive with CRL-7250. The max response in the test on KB-3-1 is 0.535%.
Consider `O=C1Nc2ccc(Cl)cc2C(c2ccccc2Cl)=NC1O` (stereo unspecified), for which the Potency entry in the test on GB4, with HB3, in the test on ICS, in the test with JCK, in the test on N140 and in the test on PC15 was “inactive” in each case. In addition, the Potency entry with PC26, in the test with PC49, with SC27B, in the test with TAB109, in the test on TAB113 and in the test with TAB165 was “inactive” each time. The Potency entry in the test with W2 was “inactive”. In the test on KB-3-1, the max response was 3.46%.
With `Nc1ccn(C[C@@H](CO)OCP(=O)(O)O)c(=O)n1`, the max response in the test with KB-3-1 was -9.56%.
For `CCCCC/C=C\C/C=C\C/C=C\C/C=C\CCCC(=O)NCC(=O)O`, the activity, negative = inhibition in the test with GB4 is 5.94% [at 2.67 µM]; in the test on HB3 it was -4.91% [at 2.67 µM]; with ICS it was -4.84% [at 2.67 µM]; in the test on JCK it was 0.614% [at 2.67 µM]; with N140 it was -7.13% [at 2.67 µM]; in the test with P93_24, -5.2% [at 2.67 µM]. For the same molecule, the activity, negative = inhibition is -8.27% [at 2.67 µM] in the test on P94_40; 4.88% [at 2.67 µM] in the test on PAD; 6.96% [at 2.67 µM] in the test on PC15; 8.23% [at 2.67 µM] in the test with PC26; 0.575% [at 2.67 µM] in the test with SC27B; -11.7% [at 2.67 µM] in the test on TAB109. The activity, negative = inhibition in the test on TAB113 is 3.88% [at 2.67 µM]; with W2 it was 6.9% [at 2.67 µM]. In addition, the max response was -2.63% in the test with CRL-7250 and -17.5% with KB-3-1.
Consider `O=C1CN=C(c2ccccc2)c2cc([N+](=O)[O-])ccc2N1`, for which the Potency result with GB4, with HB3, in the test with ICS, with JCK, in the test on N140 and in the test with P93_24 was “inactive” each time. Moreover, the Potency result in the test on P94_40, in the test on PAD, in the test on PC15, in the test with PC26, with PC49 and with SC27B was “inactive” in each case. Also, the Potency entry with TAB109, in the test on TAB113, with TAB165 and with W2 was “inactive” each time. Also, the max response was -13.4% with HEK293 and 3.93% in the test on KB-3-1. In addition, in the test with HaCat, the molecule was classed as inactive.
Turning to `Nc1nc(N)nc(NC2CC2)n1`, the Potency entry with GB4, with HB3, in the test on ICS, with JCK, in the test on N140 and in the test with P93_24 was “inactive” in each case. The Potency result in the test on P94_40, in the test on PAD, with PC15, in the test with PC26, with PC49 and in the test on SC27B was “inactive” each time. For the same molecule, the Potency result in the test with TAB109, in the test with TAB113, in the test on TAB165 and in the test on W2 was “inactive” throughout. The max response was -14.4% in the test on CRL-7250 and 8.79% with KB-3-1.
For `COC(=O)C(Cl)C(=O)OC`, the figures for the max response with CRL-7250 and in the test on KB-3-1 were -1.36% and -12.1%, respectively.
With `C[C@](O)(CS(=O)(=O)c1ccc(F)cc1)C(=O)Nc1ccc(C#N)c(C(F)(F)F)c1`, the Potency result with GB4, in the test with HB3, in the test on ICS, with JCK, in the test on N140 and in the test on P93_24 was “inactive” in each case. Besides, the Potency entry in the test with P94_40, with PAD, in the test on PC15, with PC26, with PC49 and in the test on SC27B was “inactive” throughout. Besides, the Potency entry with TAB113, in the test on TAB165 and in the test with W2 was “inactive” in each case. Also, the molecule was called inactive in the test on HaCat. For the same molecule, in the test on KB-3-1, the max response was 5.52%.

These data come from PubChem BioAssay (NCATS).
